# Screening results deposited in PubChem BioAssay by National Center for Advancing Translational Sciences (NCATS).
# Pf growth 48h = inhibits P. falciparum growth in the first generation, 48 h. P. falciparum luciferase growth in erythrocytes, 48 h. Potency, µM (highest dose often 28.7 µM), without a hit: at the highest dose activity change, negative = inhibition, hits mostly inhibitors. 310,000 compounds, 5.9% hits. AID 504832; active = well fitted inhibition curve with a large enough effect; inconclusive = small, poorly fitted or top-dose-only effect, or another doubt; inactive = no such curve, though single readings can be large or run the other way; note: potency is the fitted concentration of half-maximal effect; % is set by controls: 0 for no effect and ±100 for the full control effect
#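 Luminescence readout; reporter = integrated firefly luciferase in P. falciparum. RBC culture at 2% hematocrit, 0.1% parasitemia final, 37 C/5% CO2; decreased signal taken as growth inhibition.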
# Shiga inhibitor = inhibitors of Shiga toxin in Vero cells; 290,000 compounds, 9.2% hits; inhibition, % at 38.7 µM; Vero cells, Shiga toxin protein synthesis inhibition reporter; in the data active = inhibition mostly above about 28%, no sharp cut-off; inactive = mostly below about 43%; note: 0% is about no effect
# Pf growth 96h = inhibits malaria parasite growth, 96 h; P. falciparum luciferase reporter growth, 96 h; Potency, µM (titrated, usually from 28.7 µM), without a hit: top-dose activity change, negative = inhibition, most hits filed as inhibitors; 320,000 compounds, 6.9% hits; AID 504834; active = well fitted inhibition curve with a large enough effect; inconclusive = small, poorly fitted or top-dose-only effect, or another doubt; inactive = no such curve, though single readings can be large or run the other way; note: potency is the fitted concentration of half-maximal effect; % is set by controls: 0 for no effect and ±100 for the full control effect
#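 P. falciparum expressing integrated firefly luciferase grown in erythrocytes (2% hematocrit, 0.05% parasitemia final) with compounds for 96 hours at 37 C, 5% CO2. Growth inhibition read as loss of luminescence after adding luciferase detection reagent.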
# NS1 inh = influenza NS1 inhibition. 270,000 compounds, 0.4% hits. AID 2326. Potency, µM (series often up to 46.1 µM), inactives show at the highest dose activity, positive = more growth; note: potency is the fitted concentration of half-maximal effect; actives are rising curves; nearly all actives have a fitted effect of over 50% in size
#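 S. cerevisiae expressing influenza A NS1, grown in glucose, washed, then diluted 1:100 into pH 6.0 -URA galactose medium with 23 nl compound. Growth recovery read as OD600; NS1-free strain serves as control.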
# SARS PLpro yeast = SARS-CoV PLP inhibition in yeast; AID 485353; 330,000 compounds, 0.19% hits; Potency, µM (titrated, usually from 32.9 µM), for inactives: at the highest dose activity, positive = growth rescue, usual class: activators; S. cerevisiae expressing SARS-CoV PLpro, growth rescue; note: potency is the fitted concentration of half-maximal effect; 0% is about no effect; nearly all actives have a fitted effect of over 55% in size
# Cycloheximide cs = counter-screen hit for Shiga toxin inhibitors, cycloheximide. cell reporter, cycloheximide protein synthesis inhibition counterscreen. AID 2314. 300,000 compounds, 12% hits. max response, %; in the data active = max response mostly above about 13%, no sharp cut-off; inactive = mostly below about 14%; note: read at 38.3 µM for the half of the compounds with a filed dose; 0% is about no effect
# NS1 inh valid = validation of influenza NS1 protein function inhibitors; influenza NS1 function cell assay, 15-point titration; shares compounds with NS1 inh; 1,400 tested, under 10 active; activity change, negative = inhibition, % at 32.9 µM; note: 0% is about no effect
# PR8 titer = influenza virus titer reduction, NS1 project; shares compounds with NS1 inh; MDCK infected influenza A/PR/8/34, virus titer TCID50; active compounds read low; virus titer (log TCID50), log10 TCID50 at 5 µM; 95 compounds, 30% hits; call rule not given here
# Numbers without * were called inactive; ? = inconclusive; / = no result given. Most compounds without a hit are left out; they make up all but 21% or so of the library. Unless noted, calls come from the whole dose curve.
SMILES,Pf growth 48h,Shiga inhibitor,Pf growth 96h,NS1 inh,SARS PLpro yeast,Cycloheximide cs,NS1 inh valid,others
Cc1ccc(NS(=O)(=O)N2CCOCC2)cc1,22%,-6,?,11%,2%,8,/,
O=C(CSc1nc2ccccc2c2nc3ccccc3n12)NCc1ccco1,9.3µM*,50*,7%,2.8µM*,5%,28*,33,
C/C(=N/NC(=O)Cc1cc(=O)[nH][nH]1)c1ccc([N+](=O)[O-])cc1,14%,14,39%,13µM*,7%,-3,?,
COC(=O)/C(=C/c1ccccc1)NC(=O)c1ccco1,-2%,-3,-3%,5%,8%,-3,/,
CC(C)C[C@@H](CN=[N+]=[N-])N1CCN(Cc2ccccc2)CCC1=O,22%,-2,?,0%,-1%,-1,/,
CCc1ccc(N2C(=O)NC(=O)/C(=C\C=C\c3ccco3)C2=O)cc1,20%,18,-1%,11µM*,0%,22*,11,
COc1cccc(NC(=O)C2C3C=CC(C3)C2C(=O)O)c1 (stereo not drawn),11%,1,0%,-12%,-7%,-3,/,
Cc1ccc(/C=N/c2sc3c(c2C#N)CCC3)o1,?,2,?,13%,-2%,1,/,
Cc1cc2nc(C)c(Cc3ccccc3)c(=O)n2[nH]1,?,14,4%,-19%,1%,-1,/,
CN(CC(=O)N1CCOCC1)S(=O)(=O)c1cc(Cl)ccc1Cl,9%,-5,103%,?,1%,5,/,
N=Nc1c(O)n(CC(=O)Nc2ccccc2)c2ccccc12,?,-7,34%,2.5µM*,8%,5,24,
Cc1ccc(OCc2cc(C(=O)NCC(C)c3ccccc3)no2)cc1C (stereo not drawn),18%,2,-26%,-5%,-2%,13,/,
COc1ccc(C(CNC(=O)c2cccc(S(=O)(=O)N3CCCC3)c2)N2CCCC2)cc1 (stereo not drawn),?,/,?,/,6%,/,/,
COc1ccc(NS(=O)(=O)c2ccc(N3CCCC3)c(NC(=S)Nc3ccc(SC(F)F)cc3)c2)cc1,?,-4,13µM*,8.9µM*,-26%,8,?,
O=C(c1ccc(Cl)cc1)N1CCC(C(=O)N2CCCc3ccccc32)CC1,-21%,-13,?,4%,-6%,1,/,
CC(C)(C)NC(=O)c1ccccc1-c1nc2ccccc2s1,?,21,?,?,2%,-2,16,PR8 titer=8.5
Cc1cccc(NC(=O)CCc2ccccc2)c1C,29%,35,?,4%,-3%,-1,/,
COc1ccc(OC)c(S(=O)(=O)N2CCCC2C(=O)N2CCc3ccccc3C2)c1 (stereo not drawn),2%,-2,2%,?,2%,-7,?,
Cc1ccc(NC(=O)C(Nc2cccc(C)c2)c2ccccc2)cc1 (stereo not drawn),-26%,-83,?,?,-42%,22*,?,
Cc1nn(-c2ccccc2)c2sc(-c3n[nH]c(=S)o3)cc12,-20%,1,?,2.5µM*,-36%,-1,?,
Cc1ccc(-n2cc(-c3ccc([N+](=O)[O-])cc3)[nH]c2=S)c(C)c1,?,13,-101%,6.3µM*,4%,3,-32,
O=C(Nc1nc(-c2ccccc2)cs1)C1CCCN(S(=O)(=O)c2ccccc2)C1 (stereo not drawn),/,20,?,11µM*,8%,3,8,
O=C(NNC(=O)c1ccc(-n2cncn2)c([N+](=O)[O-])c1)c1cccc(Cl)c1,-16%,/,?,/,-2%,/,/,
COC(=O)c1[nH]c2ccc(C)cc2c1NC(=O)CN1CCC(C)CC1,-18%,-19,?,0%,1%,-5,/,
